Data taken from PubChem BioAssay AID488890 (Southern Research Specialized Biocontainment Screening …, 2010).
In all, about 320,000 compounds went through this assay and about 1,300 (0.41%) were called active. About 3% were inconclusive and are not listed. No rule for the calls is given here. A selection follows. Entries with a potency or affinity are not part of this list.

Assay: growth inhibition of non-replicating M. tuberculosis (AID 488890);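 also: plate controls were DMSO cells for no effect and high antibiotic wells for full effect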
Details: Mycobacterium tuberculosis non-replicating, at 25 µM, stronger effect = higher value
For `CNC(=S)NNS(=O)(=O)c1ccc(OC)cc1OC`, the inhibition was -11%. For `O=C(CN1CCN(c2ccccc2)CC1)Nc1nccs1`, the inhibition was 5.49%. Molecule `COc1cccc(N2CCN(CC(=O)Nc3nnc(-c4ccccc4)s3)CC2)c1` has an inhibition of 29.2%. For `C=CCn1c(=S)[nH]c2cc(C(=O)Nc3ccc(OC)c(OC)c3)ccc2c1=O`, the inhibition was -8.59%. In the case of `O=C(NCCc1ccc(F)cc1)c1cc2ccccc2oc1=O`, the inhibition is reported as 47.5%. For `COc1cccc2cc(C(=O)NCCc3c[nH]c4ccccc34)c(=O)oc12`, the inhibition was 61%. With `COC(=O)C1=CN(Cc2ccc(OC)cc2)C=C(C(=O)OC)C1c1cc(OC)c(OC)c(OC)c1` the inhibition was 8.79%. With `CCCCn1c(=O)c(C(=O)Nc2ccccn2)c(O)c2ccccc21` the inhibition was 27.8%. `CCCCCn1c(=O)c(C(=O)Nc2ccccn2)c(O)c2ccccc21` showed an inhibition of 68.9%. `CCCCn1c(=O)c(C(=O)Nc2ccc(C)cn2)c(O)c2ccccc21` gave an inhibition of 0.62%. For `CCCCCn1c(=O)c(C(=O)Nc2cc(C)ccn2)c(O)c2ccccc21`, the inhibition was 17.3%. In the case of `COc1cccc(NC(=O)c2ccnc(N3CCC(C(=O)NCc4ccccc4OC)CC3)c2)c1`, the inhibition is reported as -4.35%. For `CC(C)(C)C(=O)Nc1c2c(nn1-c1ccccc1)CSC2`, the inhibition was 35%. `COc1ccc(OCC(=O)NNC(=O)c2cccnc2)cc1` gave an inhibition of 3.8%. `COc1cccc(N2CCN(C(=S)Nc3ccc(F)cc3)CC2)c1` gave an inhibition of -4.62%. Molecule `c1coc(Cn2c(-c3ccco3)nc3ccccc32)c1` has an inhibition of 6.77%. `c1ccc(OCCn2c(-c3ccco3)nc3ccccc32)cc1` gave an inhibition of 74.4%. `C=CCSc1nnc2c(n1)OC(C)=Nc1ccc(Br)cc1-2` gave an inhibition of 5.66%. Molecule `Cc1cc(NC(=O)COC(=O)c2ccccc2S(=O)(=O)N(C)c2ccccc2)no1` has an inhibition of 9.17%. With `CS(=O)(=O)c1ccccc1-c1nnc(NC(=O)COc2ccc(Cl)cc2)o1` the inhibition was 21.8%. With `CC1(C(=O)OCC(=O)Nc2ccccc2)CC1(Cl)Cl` (stereo not drawn) the inhibition was 48.2%. In the case of `O=C(Nc1ccc2c(c1)CCC2)c1c(F)cccc1Cl`, the inhibition is reported as 1.55%. Work on `O=C(COc1ccccc1)Nc1nnc(-c2ccco2)o1` yielded an inhibition of 19.2%. In the case of `O=C(COC(=O)Cc1ccccc1)Nc1nnc(-c2ccccc2)o1`, the inhibition is reported as 10.8%. Work on `O=C(CCOc1ccccc1)Nc1nnc(-c2ccc3c(c2)OCCO3)o1` yielded an inhibition of -7.7%. For `O=C(Nc1nnc(-c2ccncc2)o1)c1ccccc1F`, the inhibition was 21.3%. Work on `Cc1ccc(C)c(-c2nnc(NC(=O)Cc3ccccc3)o2)c1` yielded an inhibition of -18%. `COc1ccccc1NC(=O)COC(=O)CCc1ccc(S(=O)(=O)N2CCOCC2)cc1` showed an inhibition of 5.51%. With `CCCCN1CC(COc2ccccc2)OC1=O` (stereo not drawn) the inhibition was 72.5%. Molecule `COc1ccc(Nc2oc(COc3cccc(C)c3)nc2C#N)cc1` has an inhibition of 13.3%. For `CCN(CC)S(=O)(=O)c1ccc(N2CCCC2)c(NC(=O)c2c(-c3ccccc3)noc2C)c1`, the inhibition was 13.9%. Molecule `Cc1cccc(C(=O)NCC(=O)OCC(=O)NC2CCCCC2)c1` has an inhibition of -3.75%. Work on `O=C(NCc1ccncc1)C(=O)NCC1OCCN1S(=O)(=O)c1cc(F)ccc1F` (stereo not drawn) yielded an inhibition of 3.82%. For `Cc1cccc2c(=O)c(C(=O)NCCCN3CCOCC3)c[nH]c12`, the inhibition was 4.67%. Molecule `Cc1nnc(SCCn2c(N3CCCCC3)nc3c2c(=O)n(C)c(=O)n3C)s1` has an inhibition of 7.29%. `Cc1cnc(NC(=O)c2ccc3c(c2)OCCO3)s1` showed an inhibition of 12.1%. With `O=C(Nc1ccc([N+](=O)[O-])cn1)c1ccc2c(c1)OCO2` the inhibition was -8.57%. For `Cc1ccc(C2(c3noc(CN4CCC(C(=O)N5CCOCC5)CC4)n3)CCCC2)cc1`, the inhibition was 14.3%. Molecule `COC(=O)c1oc2ccc(Br)cc2c1NC(=O)CCCN1C(=O)c2ccccc2C1=O` has an inhibition of -12.2%. Work on `CC(=O)Oc1ccc(C(=O)Nc2cccc(C(=O)NC(C)(C)C)c2)cc1` yielded an inhibition of 7.66%. Work on `O=C(COc1ccc2c(-c3ccccc3)cc(=O)oc2c1)NCc1ccccn1` yielded an inhibition of 7.24%. Molecule `Cc1nn(-c2ccccc2)c(C)c1CN` has an inhibition of 6.26%. With `CCOc1ccc(C(=O)Oc2ccc(NC(C)=O)cc2)cc1` the inhibition was 24.7%. For `CC(=O)Nc1ccc(OC(=O)c2ccc(Cl)cc2)cc1`, the inhibition was 52.1%. `Cc1ccc(N2CC(C(=O)Nc3nnc(SCCC4OCCO4)s3)CC2=O)cc1C` (stereo not drawn) gave an inhibition of 27.4%. `CCN(CC(=O)NCc1ccc(F)cc1)C(=O)COc1ccc(C)c(C)c1` showed an inhibition of 28.3%. `COc1ccc(C(=O)O)cc1S(=O)(=O)NC(C)C` showed an inhibition of -0.91%. `Oc1ccc(Br)cc1-c1cc(-c2ccc(Cl)cc2)n[nH]1` showed an inhibition of 13.8%. Molecule `Oc1ccc(Br)cc1-c1cc(-c2ccccc2)n[nH]1` has an inhibition of -5.74%. Molecule `C1=C(CCNCc2ccccc2)CCCC1` has an inhibition of -4.9%. `NS(=O)(=O)c1ccc(NNC(=O)c2ccccc2C(=O)O)cc1` showed an inhibition of -12.1%. Work on `O=C(O)c1ccccc1C(=O)NNc1ccc(Cl)cc1Cl` yielded an inhibition of 10.7%. With `O=C(NNc1ccc([N+](=O)[O-])cc1)c1ccco1` the inhibition was 69.6%. `O=C(NC(NNc1ccc([N+](=O)[O-])cc1)(C(F)(F)F)C(F)(F)F)c1ccccc1Cl` showed an inhibition of 6.68%. With `Cc1cc(C(=O)N/N=C/c2cccs2)no1` the inhibition was 33.9%. For `O=C(NNC(=O)C1CC1c1ccccc1)c1cccc([N+](=O)[O-])c1` (stereo not drawn), the inhibition was 3.57%. With `Cc1cc(C(=O)N/N=C/c2ccc[nH]2)no1` the inhibition was 64.3%. `O=C(NNC(=O)C1CC1c1ccccc1)c1ccccc1[N+](=O)[O-]` (stereo not drawn) showed an inhibition of -10.3%. In the case of `CN(c1ccccc1)S(=O)(=O)c1ccc(NC(=S)NC(=O)C2CC2)cc1`, the inhibition is reported as -18.9%. In the case of `COc1cc(OC)cc(C(=O)N2CCC(C(=O)c3ccc(F)cc3)CC2)c1`, the inhibition is reported as 5.91%. `CC(C)[C@@H](C(=O)NC1CC1)N1C(=O)N2CCc3c([nH]c4ccccc34)[C@@]2(C)C1=O` gave an inhibition of 21%. For `CC1CCC(NC(=O)CN2CCN(S(=O)(=O)c3cccs3)CC2)CC1` (stereo not drawn), the inhibition was 1.37%. For `Cc1nc2c(-c3ccc(F)cc3)c(C)nn2c(N2CCOCC2)c1C`, the inhibition was 40.1%. Molecule `O=C(O)CSc1nnc(-c2ccc(Cl)cc2Cl)n1Cc1ccccc1` has an inhibition of -8.24%. In the case of `O=C(NC1CCCCC1)C(c1cccs1)N(C(=O)C(F)(F)F)c1ccccc1` (stereo not drawn), the inhibition is reported as 14.2%. With `Cc1cc(C(=O)NNc2ccc(F)cc2)no1` the inhibition was 57.1%. With `Cc1cc(C(=O)NNC(=O)Nc2ccc(Cl)cc2)no1` the inhibition was -6.49%. Molecule `Cc1ccc(C)c(C(=O)CCC(=O)Nc2ccc(F)cc2)c1` has an inhibition of 40%. Molecule `CC(C)OCC(O)CS(=O)(=O)Cc1ccccc1` (stereo not drawn) has an inhibition of -5.18%. With `O=C(c1cccnc1)N1CCC(Oc2ccc(C(=O)N3CCCC(O)C3)cc2)CC1` (stereo not drawn) the inhibition was -34.2%. Molecule `CSc1nc(Cl)cc(=O)[nH]1` has an inhibition of 6.5%. In the case of `CSc1cc(C)[nH]c(=O)n1`, the inhibition is reported as -1.97%. With `O=C(NCC(c1ccco1)N1CCc2ccccc21)c1ccccc1Br` (stereo not drawn) the inhibition was 11.1%. With `O=C(Nc1nc2ccccc2n1Cc1ccc(Cl)cc1)c1ccco1` the inhibition was -7.17%. In the case of `Cc1ccc(Cn2c(NS(=O)(=O)c3ccccc3)nc3ccccc32)cc1`, the inhibition is reported as -3.28%. For `CC(=O)NCCc1nc2ccccc2n1Cc1ccc(Cl)cc1`, the inhibition was 0.72%. `CC(=O)NCCCc1nc2ccccc2n1Cc1ccc(C)cc1` gave an inhibition of 1.78%. Molecule `CC(=O)Nc1ccc(-c2nc3cc(Cl)ccc3o2)cc1` has an inhibition of 49.8%. Molecule `CC/C(=N\NC(N)=O)c1c(O)[nH]c(=O)[nH]c1=O` has an inhibition of -25.7%. In the case of `C/C(Cn1nnc([N+](=O)[O-])n1)=N\NC(=O)c1ccc(C)cc1`, the inhibition is reported as 55.5%. Work on `C/C(Cn1nnc([N+](=O)[O-])n1)=N\NC(=O)c1ccc(O)cc1` yielded an inhibition of 54.4%. With `Cc1nc2c(sc3nc4c(cc32)COC(C)(C)C4)c(=O)n1Cc1ccccc1` the inhibition was 8.21%. `CCCNC(=O)OCCC12CC3CC(CC(C3)C1)C2` showed an inhibition of 69.4%. In the case of `CCNC(=O)OCC12CC3CC(CC(C3)C1)C2`, the inhibition is reported as 77%. With `COc1ccc(Cl)c2sc(N(CCN(C)C)C(=O)CCS(=O)(=O)c3ccc(C)cc3)nc12` the inhibition was 26.4%. For `O=C(NCC1CCCN(C(=O)c2cccnc2)C1)c1ccc(-c2ccccc2)cc1` (stereo not drawn), the inhibition was -2.83%. In the case of `O=C(O)c1ccc(Nc2ncc([N+](=O)[O-])cc2[N+](=O)[O-])cc1`, the inhibition is reported as 5.68%. For `O=[N+]([O-])c1ccc(Nc2ccc(Cl)cc2)nc1`, the inhibition was 16.9%. Molecule `COc1ccc(CCNC(=O)c2ccc(S(=O)(=O)N(C)c3ccccc3)cc2)cc1OC` has an inhibition of -1.9%. `O=C(CC1CCCC1)Nc1cc(C(F)(F)F)ccc1-n1cncn1` gave an inhibition of 12.3%. `c1ccc(Nc2ccccn2)nc1` showed an inhibition of 3.72%. `c1ccc(Nc2ccccc2Nc2ccccn2)nc1` showed an inhibition of 0.46%. `COc1cc(NC(=O)c2ccc([N+](=O)[O-])o2)ccc1NC(=O)c1ccco1` showed an inhibition of 66.5%. In the case of `Cc1ccc(CNC(=O)c2ccc(Br)o2)cc1`, the inhibition is reported as 71.9%. `Cc1cccc(NC(=O)COC(=O)c2ccc([N+](=O)[O-])o2)c1C` gave an inhibition of 61.9%. For `O=C(NCc1cccnc1)c1ccc([N+](=O)[O-])o1`, the inhibition was 62.8%. With `Cc1cccc(NC(=O)c2cccc(Cn3cc(Br)c([N+](=O)[O-])n3)c2)c1C` the inhibition was -0.16%. `Cc1ccccc1Cn1nnc(C(=O)Nc2cccc(C)c2C)c1N` showed an inhibition of 26%. `Cc1cccc(NC(=O)c2ccco2)c1C` showed an inhibition of -14.2%. For `COc1ccccc1NC(=O)c1ccc(-c2ccccc2[N+](=O)[O-])o1`, the inhibition was 25%. For `O=C(NCc1ccccc1)c1cc[n+](Cc2ccccc2)cc1`, the inhibition was -1.18%. In the case of `Cc1ccc(C(C)(C)NC(=O)C2CCC(=O)N(C3CCCCCC3)C2)cc1` (stereo not drawn), the inhibition is reported as 8.48%. With `Cc1ccccc1CC(=O)N1CCN(S(=O)(=O)c2cccs2)CC1` the inhibition was -18.2%. `O=C(Cc1ccccc1)NC(c1ccco1)c1c(O)ccc2ccccc12` (stereo not drawn) gave an inhibition of 11.6%. `O=C(NCc1ccccc1)C1=C[C@@H](c2csc3ccccc23)C[C@@H](OCCCCO)O1` showed an inhibition of -6.19%. Work on `NC(=O)c1cc(S(=O)(=O)N2CC=C(c3ccccc3)CC2)cs1` yielded an inhibition of -1.59%. Molecule `N#CCc1ccc(NC(=O)CSc2nnc(C3CC3)n2C2CC2)cc1` has an inhibition of -7.07%. `CC(=O)OCC(=O)Nc1ccc(SC(F)F)cc1` gave an inhibition of -17.3%. For `COc1ccc(CNC(=O)N2CCN(c3cccc(C)c3C)CC2)cc1OC`, the inhibition was 47.1%. Work on `Cc1ccc2nc(-c3ccncc3)cc(C(=O)N3CCC4(CC3)OCCO4)c2c1` yielded an inhibition of 8.38%. In the case of `O=C(CSc1ncn(-c2ccccc2)n1)Nc1nccs1`, the inhibition is reported as 12.5%. In the case of `Cc1cc(OC2CCCCC2)nc(-c2ccccc2O)n1`, the inhibition is reported as 0.01%. Molecule `C=C1CCC[C@]2(C)C[C@H]3OC(=O)C(CNC(CC)CO)[C@H]3CC12` (stereo partly drawn) has an inhibition of 34.3%.
